Compound activity as filed in PubChem.
Shown are actives, neighbours in structure and some others; about 2.2% of the full set was active somewhere.
GLP1R cytotox: cytotoxicity counter-screen for GLP-1 receptor inverse agonists | 410,000 compounds, 0.13% hits | HEK293 cAMP-luciferase reporter cells, luminescence, 24 h | AID 624418 | Potency, µM (series often up to 38.3 µM), hits mostly inhibitors;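 note: loss of luciferase light is scored as toxicity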
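Luminescence readout: signal drop marks cytotoxicity. Plated cells grew 12 h at 37 °C, 5% CO2, received 23 nL compound for 24 h, then got luciferase reagent, read after 12 min at RT.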
CCT modulator: cytosolic chaperonin activity modulation. purified chaperonin ATPase assay, HTRF ADP detection, 30 min. activity change, % (concentration not given with the values), hits read low. 360,000 compounds, 0.3% hits. AID 651819; in the data active = activity change below about -30%
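Nucleotide hydrolysis assay: TRiC at 20–40 nM final (set by batch activity) with 10 uM ATP, 30 min at 37 °C, in presence of 76 uM compound. Detection by competitive ADP HTRF, 30 min ambient.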
GLP1R inv ag: inverse agonists of human GLP-1 receptor | P43220 | HEK293 GLP-1R CRE-luciferase, luminescence, 24 h; GLP-1R form is constitutively active | Potency, µM (top dose mostly 38.3 µM), usual class: inhibitors | 410,000 compounds, 1.6% hits; note: nearly all actives have a fitted effect of over 55% in size
Target sequence (P43220 whole entry, looked up): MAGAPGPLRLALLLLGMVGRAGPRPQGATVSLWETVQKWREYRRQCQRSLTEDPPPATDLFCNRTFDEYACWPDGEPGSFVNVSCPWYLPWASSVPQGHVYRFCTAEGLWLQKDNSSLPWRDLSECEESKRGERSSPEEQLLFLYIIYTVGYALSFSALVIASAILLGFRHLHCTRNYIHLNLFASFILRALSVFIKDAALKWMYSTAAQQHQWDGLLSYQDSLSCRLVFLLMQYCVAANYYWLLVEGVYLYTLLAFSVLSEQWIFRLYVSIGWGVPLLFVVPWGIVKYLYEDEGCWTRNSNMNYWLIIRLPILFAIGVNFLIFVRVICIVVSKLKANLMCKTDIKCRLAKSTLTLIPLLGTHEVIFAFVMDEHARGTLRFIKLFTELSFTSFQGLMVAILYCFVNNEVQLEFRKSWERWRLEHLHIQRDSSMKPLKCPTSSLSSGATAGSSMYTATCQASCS
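Seeding at 200 cells/uL, 12 h culture, 24 hr compound treatment, then luciferase reagent and a luminescence read; cells are HEK293 stably expressing a constitutively active GLP-1R plus cAMP-responsive luciferase.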
uPA surface inh: blocks generation of uPA at the cell surface | cell surface uPA generation assay, qHTS | 330,000 compounds, 0.31% hits | Potency, µM (doses to about 38.3 µM), hits mostly inhibitors; active = well fitted inhibition curve with a large enough effect; inconclusive = small, poorly fitted or top-dose-only effect; inactive = no such curve, though single readings can be large or run the other way; tested in mouse RAW 264.7 cells; note: nearly all actives have a fitted effect of over 55% in size
GLP-1R agonist: GLP-1 receptor (human) agonism; Potency, µM (series often up to 45.6 µM), hits mostly activators; HEK293 GLP-1R CRE-luciferase, luminescence, 4-6 h; cells express a hypersensitive GLP-1R form; P43220; 380,000 compounds, 0.007% hits
MmCpn inh: M. maripaludis TRiC chaperonin inhibition; Potency, µM (series often up to 76.9 µM), hits mostly inhibitors; 330,000 compounds, 0.031% hits; AID 504842; purified Mm-Cpn ATPase, ADP Transcreener TR-FRET; note: nearly all actives have a fitted effect of over 80% in size
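Measured: ADP formation by purified Mm-CPN. Conditions: 25 nM protein, 10 uM ATP, Tris pH 7.4 with Mg2+, K+ and DTT, 37°C for 30 min. Detection: Transcreener HTRF after 30 min at room temperature.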
Numbers stand for hits; . = inactive; ? = inconclusive; / = no result given. Unless noted, calls come from the whole dose curve; as a rule, active = well fitted curve in the direction sought with a large enough effect; inconclusive = small, poorly fitted or top-dose-only effect, or another doubt; inactive = no such curve, though single readings can be large; an effect the other way counts as inactive or inconclusive.

SMILES	GLP1R cytotox	CCT modulator	GLP1R inv ag	uPA surface inh	GLP-1R agonist	MmCpn inh
COCCCNC(=S)NCCCNc1nc2cc(C)cc(C)c2cc1C#N	.	.	11.2µM	.	.	.
COc1cccc(-n2c(/C=C/c3ccccn3)nc3ccccc3c2=O)c1	.	.	.	.	.	.
COc1cccc(/C=N/NC(N)=S)c1OCc1ccccc1Cl	?	.	11µM	.	.	.
Cc1ccc(NC(=O)CNC(=O)c2cccc(C)c2)nc1	?	.	?	.	.	.
NCCc1c[nH]c2ccccc12	.	.	.	.	.	.
N#Cc1ccc(Cn2cc(C=O)c3ccccc32)cc1	.	.	7.08µM	.	.	.
COc1ccc2cc1Oc1ccc(cc1)CC1c3c(cc(OC)c4c3Oc3cc5c(cc3O4)CCNC5C2)CCN1C (stereo unspecified)	11µM	.	5.6µM	?	.	.
COc1ccccc1/C=C/CN1CCC(n2nccc2NC(=O)CCc2ccccc2)CC1	?	.	?	?	.	.
Cc1ccc2c(c1)[C@]13CCCC[C@@H]1[C@@H](C2)N(C)CC3	/	/	/	/	.	/
COc1ccc2sc(-c3ccc(SC)cc3)c(-c3ccc(O)cc3)c2c1	?	.	5.6µM	.	.	?
CCCN(CCC)c1nc(NC2CCN(C(=O)OCC)CC2)nc(OC)n1	?	.	2.82µM	.	.	.
Oc1c(Br)cc(Br)cc1CN1CCN(Cc2ccccc2)CC1	.	.	10µM	.	.	.
CN(C)C1C(=O)C(C(N)=O)C(=O)C2(O)C(=O)C3C(=O)c4c(O)cccc4C(C)(O)C3C(O)C12 (stereo unspecified)	/	/	/	/	.	/
COc1cc([C@@H]2c3cc4c(cc3[C@@H](OC)[C@H]3COC(=O)[C@H]23)OCO4)cc(OC)c1O	.	.	?	1.6µM	.	.
ClC1=C(Cl)C2(Cl)C3C4CC(C5OC45)C3C1(Cl)C2(Cl)Cl (stereo unspecified)	/	/	/	/	.	/
COc1cc([C@@H]2c3cc4c(cc3[C@@H](O[C@@H]3O[C@@H]5CO[C@@H](C)O[C@H]5[C@H](O)[C@H]3O)[C@H]3COC(=O)[C@H]23)OCO4)cc(OC)c1O	?	.	2.8µM	?	.	/
CCOC(=O)CC1c2ccccc2-n2nncc2CN1C (stereo unspecified)	.	-86	.	.	.	/
O=C1C=C(c2c(O)ccc3ccccc23)c2ccccc2C1=O	10µM	.	?	.	.	/
CCCCCn1c(N)c(C(=O)NCCN2CCOCC2)c2nc3ccccc3nc21	.	.	?	.	.	.
c1ccc(C2(N3CCCCC3)CCCCC2)cc1	.	.	.	.	.	.
CCCCn1c(=N)n(CC(O)COc2ccccc2)c2ccccc21 (stereo unspecified)	?	.	8.9µM	.	.	.
CCN(CC)CCNC(=O)c1cc2c(-c3ccc(Cl)cc3)nn(C)c2s1	?	.	5.6µM	?	.	.
Cc1ccc(S(=O)(=O)Nc2cccc3c2O[C@H](CN(C)C(=O)Nc2cccc4ccccc24)[C@H](C)CN([C@H](C)CO)C3=O)cc1	.	.	?	?	.	.
CCCCCCCCCCCCCCCC[n+]1ccc(/C=N/O)cc1	?	.	8.9µM	.	.	.
CC(C)c1nnc(NC(=O)c2nc(S(=O)(=O)Cc3ccccc3)ncc2Cl)s1	?	.	?	.	.	.
SMILES	GLP1R cytotox	CCT modulator	GLP1R inv ag	uPA surface inh	GLP-1R agonist	MmCpn inh
COc1cccc(C(=O)N/N=C(/c2ccccc2)c2ccccn2)c1	?	.	7.9µM	.	.	.
COc1ccccc1N1CCN(Cc2ccccc2Cl)CC1	.	.	.	/	.	.
CC(=O)Oc1ccc(-c2ccc(C(=O)Nc3cccc(S(=O)(=O)N4CCOCC4)c3)cc2)cc1	?	.	1.4µM	.	.	.
COc1cc2c(cc1C=O)OCO2	.	.	.	.	.	.
CC(C)(C)c1cc([N+](=O)[O-])cc(C(C)(C)C)c1O	.	.	?	7.9µM	.	.
CC(=O)[O][Hg][c]1ccccc1	/	/	/	/	.	/
